# Assay results from the supplement of paper PMC11732987, “Enantioselective OTUD7B fragment discovery through chemoproteomics screening and high-throughput optimisation” (Communications Chemistry, 2025).
# A number with no mark means an inactive call.
# Columns and labels:
# Experiment in all cases: log2 ratio of Biotin-Ahx-Ub-VS probe labelling (fragment/DMSO); higher = less target engagement (more negative = stronger competition), active = hit call of the paper (q ≤ 0.05, log2 ratio ≤ -1)
# Conditions in all cases: compound concentration: 200 uM; treatment time: 3 h
# [1] = molecular target: T1, OTUD6B (UniProt Q8N6M0)
# T1 sequence (whole entry): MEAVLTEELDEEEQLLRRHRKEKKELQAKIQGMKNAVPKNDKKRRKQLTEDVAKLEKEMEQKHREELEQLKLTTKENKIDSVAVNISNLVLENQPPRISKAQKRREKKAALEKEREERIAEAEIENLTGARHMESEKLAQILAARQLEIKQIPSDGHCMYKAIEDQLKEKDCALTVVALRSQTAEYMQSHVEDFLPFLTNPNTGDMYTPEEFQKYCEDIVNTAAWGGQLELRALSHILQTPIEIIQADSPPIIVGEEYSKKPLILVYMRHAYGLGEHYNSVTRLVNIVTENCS
# Outline: (§1)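 Average log2 ratios of fragment over vehicle were obtained by unpaired t-test from global-median-normalised Spectronaut label-free quantities. Proteins with ≥2 unique peptides were included. HEK293T lysate (495 µg per sample) was treated in triplicate with fragment at 200 µM or vehicle for 3 h, then with Biotin-Ahx-Ub-VS at 0.5 µM final for 1 h, and labelled DUBs were NeutrAvidin-enriched and run by diaPASEF LC-MS/MS.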
# [2] = molecular target: T2, OTUD7B (UniProt Q6GQQ9)
# T2 sequence (whole entry): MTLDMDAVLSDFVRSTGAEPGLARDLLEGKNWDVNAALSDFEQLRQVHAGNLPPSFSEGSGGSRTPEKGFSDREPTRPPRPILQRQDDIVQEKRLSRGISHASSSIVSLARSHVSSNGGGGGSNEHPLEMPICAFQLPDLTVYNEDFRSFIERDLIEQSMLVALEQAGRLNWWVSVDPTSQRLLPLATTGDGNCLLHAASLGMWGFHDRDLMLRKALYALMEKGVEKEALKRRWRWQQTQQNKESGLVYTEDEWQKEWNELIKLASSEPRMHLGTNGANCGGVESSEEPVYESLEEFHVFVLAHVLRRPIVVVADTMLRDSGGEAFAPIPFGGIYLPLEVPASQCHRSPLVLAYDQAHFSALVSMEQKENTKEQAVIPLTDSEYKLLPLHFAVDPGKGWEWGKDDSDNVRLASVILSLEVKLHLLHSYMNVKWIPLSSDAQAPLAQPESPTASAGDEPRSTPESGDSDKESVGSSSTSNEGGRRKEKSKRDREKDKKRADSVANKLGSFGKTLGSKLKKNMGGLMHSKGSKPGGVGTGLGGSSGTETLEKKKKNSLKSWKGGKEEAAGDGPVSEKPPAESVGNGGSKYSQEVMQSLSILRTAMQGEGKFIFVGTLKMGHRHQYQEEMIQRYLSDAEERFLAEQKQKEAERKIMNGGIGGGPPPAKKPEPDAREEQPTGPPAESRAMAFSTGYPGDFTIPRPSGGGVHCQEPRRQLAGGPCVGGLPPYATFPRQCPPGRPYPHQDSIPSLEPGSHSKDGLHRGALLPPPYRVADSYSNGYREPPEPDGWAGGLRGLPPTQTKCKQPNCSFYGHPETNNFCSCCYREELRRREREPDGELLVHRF
# Outline: as §1
# [3] = molecular target: PRPF8 (UniProt Q6P2Q9)
# Outline: as §1
# [4] = molecular target: T3, PSMD7 (UniProt P51665)
# T3 sequence (whole entry): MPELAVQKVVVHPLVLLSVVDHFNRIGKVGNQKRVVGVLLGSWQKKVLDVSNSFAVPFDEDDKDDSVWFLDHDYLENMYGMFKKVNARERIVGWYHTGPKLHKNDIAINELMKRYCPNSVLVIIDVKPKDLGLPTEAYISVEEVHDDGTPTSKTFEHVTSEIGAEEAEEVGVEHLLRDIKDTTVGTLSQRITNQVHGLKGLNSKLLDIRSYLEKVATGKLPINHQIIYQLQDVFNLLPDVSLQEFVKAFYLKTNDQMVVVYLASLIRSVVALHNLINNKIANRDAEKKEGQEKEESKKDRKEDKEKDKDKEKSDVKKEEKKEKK
# Outline: as §1
# [5] = molecular target: UCHL1 (UniProt P09936)
# Outline: as §1
# [6] = molecular target: T4, UCHL3 (UniProt P15374)
# T4 sequence (whole entry): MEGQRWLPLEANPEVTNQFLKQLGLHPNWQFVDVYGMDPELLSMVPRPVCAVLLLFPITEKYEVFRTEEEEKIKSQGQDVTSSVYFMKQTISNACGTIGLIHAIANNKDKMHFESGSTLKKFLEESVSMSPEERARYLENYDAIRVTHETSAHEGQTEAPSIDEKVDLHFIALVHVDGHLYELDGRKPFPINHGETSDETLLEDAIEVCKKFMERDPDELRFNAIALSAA
# Outline: as §1
# [7] = molecular target: T5, UCHL5 (UniProt Q9Y5K5)
# T5 sequence (whole entry): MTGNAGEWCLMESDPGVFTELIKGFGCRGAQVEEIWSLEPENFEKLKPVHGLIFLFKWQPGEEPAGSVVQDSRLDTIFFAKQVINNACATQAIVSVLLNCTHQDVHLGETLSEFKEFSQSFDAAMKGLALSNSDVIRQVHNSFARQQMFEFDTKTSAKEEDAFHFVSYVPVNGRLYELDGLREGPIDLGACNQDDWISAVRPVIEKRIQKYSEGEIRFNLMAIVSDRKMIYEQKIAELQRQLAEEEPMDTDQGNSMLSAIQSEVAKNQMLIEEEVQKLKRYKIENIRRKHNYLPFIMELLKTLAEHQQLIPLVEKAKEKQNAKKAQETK
# Outline: as §1
# [8] = molecular target: USP10 (UniProt Q14694)
# Outline: as §1
# [9] = molecular target: T6, USP15 (UniProt Q9Y4E8)
# T6 sequence (whole entry): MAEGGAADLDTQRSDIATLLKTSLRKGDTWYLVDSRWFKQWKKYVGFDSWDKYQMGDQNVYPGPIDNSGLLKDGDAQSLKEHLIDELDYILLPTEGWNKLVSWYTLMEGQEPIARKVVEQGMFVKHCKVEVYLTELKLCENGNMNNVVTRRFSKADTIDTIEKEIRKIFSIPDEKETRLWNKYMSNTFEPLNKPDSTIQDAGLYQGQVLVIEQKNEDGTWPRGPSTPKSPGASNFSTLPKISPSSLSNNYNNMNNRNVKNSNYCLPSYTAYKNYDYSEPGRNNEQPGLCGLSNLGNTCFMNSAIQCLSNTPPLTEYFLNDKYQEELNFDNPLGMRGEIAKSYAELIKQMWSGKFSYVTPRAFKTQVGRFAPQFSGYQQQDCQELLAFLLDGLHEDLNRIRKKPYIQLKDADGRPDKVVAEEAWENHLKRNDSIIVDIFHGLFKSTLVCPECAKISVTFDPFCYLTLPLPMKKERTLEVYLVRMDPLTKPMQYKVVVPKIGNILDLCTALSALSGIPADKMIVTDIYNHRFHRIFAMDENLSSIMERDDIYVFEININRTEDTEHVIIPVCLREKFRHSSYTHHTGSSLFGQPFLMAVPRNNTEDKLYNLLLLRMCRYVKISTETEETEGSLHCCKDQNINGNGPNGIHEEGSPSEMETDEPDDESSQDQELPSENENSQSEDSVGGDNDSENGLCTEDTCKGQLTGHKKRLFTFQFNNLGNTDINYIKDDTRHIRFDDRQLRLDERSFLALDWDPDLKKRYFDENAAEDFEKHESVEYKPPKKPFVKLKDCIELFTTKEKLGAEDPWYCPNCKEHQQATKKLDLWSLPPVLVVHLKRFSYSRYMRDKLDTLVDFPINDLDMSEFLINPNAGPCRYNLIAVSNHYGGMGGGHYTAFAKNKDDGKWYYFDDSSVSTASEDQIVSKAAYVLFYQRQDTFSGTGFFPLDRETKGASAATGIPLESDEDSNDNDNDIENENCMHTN
# Outline: as §1
# [10] = molecular target: USP16 (UniProt Q9Y5T5)
# Outline: as §1
# Sequence of UCHL1 (P09936 whole entry, looked up): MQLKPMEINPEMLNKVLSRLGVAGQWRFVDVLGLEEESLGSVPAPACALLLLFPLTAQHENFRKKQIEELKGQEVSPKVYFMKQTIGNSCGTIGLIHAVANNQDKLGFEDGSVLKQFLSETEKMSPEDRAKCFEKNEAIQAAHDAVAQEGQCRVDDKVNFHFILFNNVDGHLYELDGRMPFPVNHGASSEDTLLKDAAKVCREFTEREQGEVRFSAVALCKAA
# Sequence of USP10 (Q14694 whole entry): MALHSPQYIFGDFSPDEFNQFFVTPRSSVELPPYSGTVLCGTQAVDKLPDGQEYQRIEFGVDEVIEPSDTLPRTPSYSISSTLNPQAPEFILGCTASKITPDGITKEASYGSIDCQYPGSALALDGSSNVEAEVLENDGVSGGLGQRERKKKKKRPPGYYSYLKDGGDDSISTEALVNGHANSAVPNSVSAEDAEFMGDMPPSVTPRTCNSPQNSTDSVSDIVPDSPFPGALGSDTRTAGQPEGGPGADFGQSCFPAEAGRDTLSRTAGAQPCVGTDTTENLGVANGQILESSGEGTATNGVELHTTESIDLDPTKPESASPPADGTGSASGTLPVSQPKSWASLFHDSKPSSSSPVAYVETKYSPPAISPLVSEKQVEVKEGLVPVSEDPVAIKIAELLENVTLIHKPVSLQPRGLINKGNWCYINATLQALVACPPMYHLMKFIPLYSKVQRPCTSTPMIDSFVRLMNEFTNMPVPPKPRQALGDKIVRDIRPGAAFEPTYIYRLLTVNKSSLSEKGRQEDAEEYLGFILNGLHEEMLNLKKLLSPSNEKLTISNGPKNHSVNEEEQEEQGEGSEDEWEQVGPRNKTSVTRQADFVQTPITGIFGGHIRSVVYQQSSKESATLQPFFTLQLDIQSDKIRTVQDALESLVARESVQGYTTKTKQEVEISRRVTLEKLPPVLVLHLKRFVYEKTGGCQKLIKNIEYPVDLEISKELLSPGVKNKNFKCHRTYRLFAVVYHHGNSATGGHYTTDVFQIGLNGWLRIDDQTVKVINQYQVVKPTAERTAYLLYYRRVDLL
# Sequence of USP16 (Q9Y5T5 whole entry, looked up): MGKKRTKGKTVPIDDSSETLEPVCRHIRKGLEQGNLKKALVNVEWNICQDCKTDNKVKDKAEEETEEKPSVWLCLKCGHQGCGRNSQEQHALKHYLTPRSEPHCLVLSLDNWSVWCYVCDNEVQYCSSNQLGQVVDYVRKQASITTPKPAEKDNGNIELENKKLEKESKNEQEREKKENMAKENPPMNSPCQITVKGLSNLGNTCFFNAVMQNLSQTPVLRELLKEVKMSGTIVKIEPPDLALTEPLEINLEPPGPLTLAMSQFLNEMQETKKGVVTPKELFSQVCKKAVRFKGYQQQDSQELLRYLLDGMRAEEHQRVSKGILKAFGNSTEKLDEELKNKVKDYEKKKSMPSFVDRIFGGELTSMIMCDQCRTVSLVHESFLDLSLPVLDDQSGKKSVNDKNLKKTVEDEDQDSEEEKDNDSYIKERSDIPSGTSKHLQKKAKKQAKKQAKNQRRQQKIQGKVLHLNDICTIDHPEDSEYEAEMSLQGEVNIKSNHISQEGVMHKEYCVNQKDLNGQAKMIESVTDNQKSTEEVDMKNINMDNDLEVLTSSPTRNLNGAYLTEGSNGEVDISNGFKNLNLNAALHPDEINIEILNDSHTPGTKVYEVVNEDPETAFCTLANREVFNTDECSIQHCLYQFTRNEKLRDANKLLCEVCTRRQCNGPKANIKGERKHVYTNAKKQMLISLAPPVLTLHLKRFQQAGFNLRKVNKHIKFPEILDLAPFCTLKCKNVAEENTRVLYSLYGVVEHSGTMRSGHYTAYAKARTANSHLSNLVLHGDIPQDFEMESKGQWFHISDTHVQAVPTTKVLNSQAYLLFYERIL
structure (smiles),measurement,setting,value
O=C(CCl)Nc1nnc(CC(F)(F)F)o1,log2 ratio of Biotin-Ahx-Ub-VS probe labelling,[1],-0.105
same,log2 ratio of Biotin-Ahx-Ub-VS probe labelling,[2],-0.451
same,log2 ratio of Biotin-Ahx-Ub-VS probe labelling,[3],0.0577
same,log2 ratio of Biotin-Ahx-Ub-VS probe labelling,[4],-0.157
same,log2 ratio of Biotin-Ahx-Ub-VS probe labelling,[5],-1.5 (active)
same,log2 ratio of Biotin-Ahx-Ub-VS probe labelling,[6],-0.128
same,log2 ratio of Biotin-Ahx-Ub-VS probe labelling,[7],-0.204
same,log2 ratio of Biotin-Ahx-Ub-VS probe labelling,[8],-0.0274
same,log2 ratio of Biotin-Ahx-Ub-VS probe labelling,[9],-0.341
same,log2 ratio of Biotin-Ahx-Ub-VS probe labelling,[10],0.0973
